Experimental data reported in PubChem BioAssay (NCATS).

These compounds were tested against Glucocorticoid receptor (Homo sapiens) (UniProt P04150) (assay: GR-GFP Redistribution (AID 450)). Details: U2OS GR-GFP nuclear translocation, laser cytometry, 2 h; series mostly up to 20.6 µM;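 active = compounds whose dose series gives a full or clear partial fitted curve of increased nuclear translocation; inconclusive = weak partial curve or effect only at the top dose; inactive = no dose-dependent translocation response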.
Potency is the fitted concentration of half-maximal effect.

Sequence of Glucocorticoid receptor (Homo sapiens) (P04150 whole entry, looked up): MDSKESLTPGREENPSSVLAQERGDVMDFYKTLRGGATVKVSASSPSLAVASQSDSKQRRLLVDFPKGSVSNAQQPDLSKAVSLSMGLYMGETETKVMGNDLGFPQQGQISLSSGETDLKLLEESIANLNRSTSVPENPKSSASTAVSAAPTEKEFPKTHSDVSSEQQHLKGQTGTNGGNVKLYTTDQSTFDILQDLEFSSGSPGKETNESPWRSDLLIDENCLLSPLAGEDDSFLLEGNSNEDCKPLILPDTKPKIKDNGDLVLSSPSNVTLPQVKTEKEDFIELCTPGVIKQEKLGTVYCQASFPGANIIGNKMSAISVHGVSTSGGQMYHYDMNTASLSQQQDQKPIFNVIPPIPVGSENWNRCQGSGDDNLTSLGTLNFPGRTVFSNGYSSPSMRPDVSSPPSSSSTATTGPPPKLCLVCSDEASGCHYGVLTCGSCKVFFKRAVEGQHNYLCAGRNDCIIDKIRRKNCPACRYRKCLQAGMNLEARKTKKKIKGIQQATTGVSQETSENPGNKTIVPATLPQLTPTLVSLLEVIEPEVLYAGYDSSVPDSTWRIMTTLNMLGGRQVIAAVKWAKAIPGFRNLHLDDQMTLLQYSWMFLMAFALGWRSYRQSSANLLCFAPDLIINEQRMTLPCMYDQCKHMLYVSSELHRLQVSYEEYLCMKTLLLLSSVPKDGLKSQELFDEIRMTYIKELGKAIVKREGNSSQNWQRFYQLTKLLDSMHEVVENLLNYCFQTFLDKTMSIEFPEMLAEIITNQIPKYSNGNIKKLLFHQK

Potency, inactive:
COc1ccccc1-c1nnc2sc(COc3ccccc3)nn12 > 20.6 µM, CN1C(=O)N(c2ccccc2)C(Nc2nncs2)C1(C)C (stereo not given) > 20.6 µM, COc1ccccc1-c1cc(-c2cc(Cl)ccc2O)n[nH]1 > 20.6 µM, CN1CCC2(CC1)C1CN(C)CC=C1C(C#N)=C(N)C2(C#N)C#N (stereo not given) > 20.6 µM, COc1ccc2c(c1)[nH]c1c(=O)n(CC3CCCO3)cnc12 (stereo not given) > 20.6 µM, COCCN(C(=O)Nc1ccccc1)c1ccccc1C > 20.6 µM, OCCOCCNc1ncnc2c1cnn2-c1ccc(Cl)cc1 > 20.6 µM, O=C1C=C(O)CC(c2ccco2)C1 (stereo not given) > 20.6 µM, O=C(NC1(C(F)(F)F)C(=O)Nc2c1c(=O)[nH]c(=O)n2-c1ccccc1)c1cccnc1 (stereo not given) > 20.6 µM, COc1ccc(NC(=O)C2CSC3c4ccccc4C(=O)N23)cc1 (stereo not given) > 20.6 µM, CN(C)CCNc1nc(-c2ccco2)c2c(c1C#N)CC(C)(C)OC2 > 20.6 µM, C/C(=N\O)C(=O)NCCCn1ccnc1 > 20.6 µM, Cc1nnc2n(Cc3ccccc3)c(=O)c3c4c(sc3n12)CN(Cc1ccccc1)CC4 > 20.6 µM, CCC(C)Nc1nc(OC)nc(N(C)C#N)n1 (stereo not given) > 20.6 µM, O=C(Nn1cnnc1)C(c1ccccc1)c1ccccc1 > 20.6 µM, CCCCCOc1ccccc1C(=O)NCC(=O)O > 20.6 µM, COc1ccccc1Cn1c2nc3ccccc3nc2c2c(=O)n(CC(C)C)cnc21 > 20.6 µM, CSc1nc(N)nc(SCC(=O)OC(C)C)c1C#N > 20.6 µM, CC(=O)c1cc(C#N)c(SCC(=O)C(C)(C)C)nc1C > 20.6 µM, O=C(O)CC(C(=O)N(c1ccccc1)c1ccccc1)N1CCOCC1 (stereo not given) > 20.6 µM, O=C(NCCOCCOCCNC(=O)c1cccnc1)c1cccnc1 > 20.6 µM, COc1cccc(N2C(=O)C(O)=C(C(C)=O)C2c2ccc(OC)c(OC)c2)c1 (stereo not given) > 20.6 µM, CCCCCCn1c(C(C)O)nc2ccccc21 (stereo not given) > 20.6 µM, Cc1cc(/C(O)=C2\C(=O)C(=O)N(CCN(C)C)C2c2ccncc2)ccc1OCc1ccccc1 (stereo not given) > 20.6 µM, COc1ccc(C2CC(c3ccc(C)cc3)Nc3nc(N)nn32)cc1 (stereo not given) > 20.6 µM, CCCC1Cc2c(sc3ncnc(N)c23)CO1 (stereo not given) > 20.6 µM, Cc1occc(=O)c1OC(=O)Nc1ccccc1 > 20.6 µM, COC(=O)C(C)Sc1nc2c(c(=O)n(C)c(=O)n2C)n1CCC(C)C (stereo not given) > 20.6 µM, CC(=O)[C@H]1[C@@H]2C(=O)N(c3cccc(Cl)c3)C(=O)[C@@H]2[C@H]2c3ccccc3C=CN21 > 20.6 µM, Cc1cc(=O)[nH]c(COc2ccccc2)n1 > 20.6 µM, CC(C)=CCC(C)(C)CNC(=O)NC1CCCCC1 > 20.6 µM, COc1ccc2c(c1)C1(C)CC(C)(C)N2C(=O)N1c1ccccc1 (stereo not given) > 20.6 µM, COc1cccc(N2CCN(C3CC(=O)N(c4cccc(Cl)c4)C3=O)CC2)c1 (stereo not given) > 20.6 µM, COc1ccc(OC)c(C2/C(=C(/O)c3ccc(C)cc3)C(=O)C(=O)N2Cc2ccco2)c1 (stereo not given) > 20.6 µM, CC(C)CC(=O)Nc1ncnc2c1C(=O)CC(C)(C)C2 > 20.6 µM, CSc1nc2sc3c(c2c2nnnn12)CC(C)(C)OC3 > 20.6 µM, Cc1ccc2[nH]c3c(c2c1)CN(C(=O)CN1CCN(c2ccccn2)CC1)CC3 > 20.6 µM, COc1ccccc1N1CCN(C2CCN(C(=O)c3cccs3)CC2)CC1 > 20.6 µM, COc1cc(-c2nn3c(-c4ccco4)nnc3s2)cc(OC)c1OC > 20.6 µM, OCCN=C(c1ccccc1)C12CN3CN(CN(C3)C1)C2 > 20.6 µM
